Calls of active or inactive are those of the source.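 The calls were made as follows: active = a band for the stress protein GRP78 appears on a western blot of treated cells; inactive = no band seen on the blot.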
Assay: Hit Validation Western Blot Assay for Inducers of ERSR: Assessment of GRP78 Upregulation
Conditions: cells, 4-24 h
Text: Primary protein unfolding takes place for many diseases, including diabetes and hypoxia, , and triggers a reaction in the cells called ER stress response (ERSR). ). ERSR is designed as a repair mechanism, but ultimately leads to cell death via apoptosis if conditions triggering protein unfolding persist (1). The molecular clue to ERSR activation is the enhancement of the expression of key molecular chaperones, including the glucose regulated protein (GRP) 78. GRP78 is the main sensor for protein folding and the main actuator of the ERSR. In a collaboration between the Southern Research Institute and the NIH Chemical Genomics Center, a cell based screen was developed that reliably uses GRP78 as a sensor to identify small molecules as inducers of ERSR. In resting conditions, GRP78 binds proteins and acts as a natural repressor. Once unfolded proteins are present in the ER, GRP78 releases some of the repressors and binds to the unfolded proteins. The release of the repressors executes the ERSR program. Using a human glioma cell line in a miniaturized, luminescent format, a high-throughput screen was developed to identify actuators of the ERSR. In this assay, hits identified in the primary ERSR screen were characterized for their effects on wild type GRP78 upregulation using a western blot secondary assay. NIH Chemical Genomics Center [NCGC] […]

| SMILES | outcome |
| --- | --- |
| Cc1noc(C)c1C(=O)N1CCC2(CCCN(C(c3ccccc3)c3ccccc3)C2)CC1 | active; yes |

Source: PubChem BioAssay AID624498 (National Center for Advancing Translational Sciences (NCATS), 2012)
